# Wnt bcat act – Wnt/beta-catenin pathway activators, primary screen, cell-based, plate reader, single point. Wnt/beta-catenin reporter cell assay, activator. activation, % at 9.35 µM. 300,000 tested, 1.2% active. AID 743398, 2014; in the data active = activation above about 30%, passing the limit was not always enough; inconclusive = no clear call, values can overlap the other calls;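 note: 0% = neutral control wells and 100% = positive control wells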
# rRNA inh HTS – reduced GFP signal of wild-type E. coli, primary screen, bacterial rRNA inhibitor project, GFP/RFP fluorescence, OD600, single point; E. coli WT GFP vs humanized-ribosome RFP mutants, 24 h; active compounds read low; DMSO median 0, no signal -100; AID 720706, 2013; GFP signal change (wild-type ribosome), % (test concentration not listed); 350,000 tested, 1.6% active;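 active = significant combined selectivity score with lowered wild-type GFP, culture density cut under 30%, mutant RFP and density less affected; inactive = any of these conditions unmet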
# MLL AF4-AF9 inh – inhibitors of AF4 peptide binding to AF9, primary screen, biochemical, AlphaScreen, biotin-AF4 peptide, FLAG-AF9, single point | 350,000 tested, 0.47% active | inhibition, % at 10 µM;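 active = every replicate reaching a set inhibition limit, whatever the replicate mean, cut at about 25% in these data; inconclusive = mean inhibition reaches that limit but some replicates miss it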;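 note: 0% = plate neutral control median and 100% = total signal loss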
# Target sequence (P42568 whole entry, looked up): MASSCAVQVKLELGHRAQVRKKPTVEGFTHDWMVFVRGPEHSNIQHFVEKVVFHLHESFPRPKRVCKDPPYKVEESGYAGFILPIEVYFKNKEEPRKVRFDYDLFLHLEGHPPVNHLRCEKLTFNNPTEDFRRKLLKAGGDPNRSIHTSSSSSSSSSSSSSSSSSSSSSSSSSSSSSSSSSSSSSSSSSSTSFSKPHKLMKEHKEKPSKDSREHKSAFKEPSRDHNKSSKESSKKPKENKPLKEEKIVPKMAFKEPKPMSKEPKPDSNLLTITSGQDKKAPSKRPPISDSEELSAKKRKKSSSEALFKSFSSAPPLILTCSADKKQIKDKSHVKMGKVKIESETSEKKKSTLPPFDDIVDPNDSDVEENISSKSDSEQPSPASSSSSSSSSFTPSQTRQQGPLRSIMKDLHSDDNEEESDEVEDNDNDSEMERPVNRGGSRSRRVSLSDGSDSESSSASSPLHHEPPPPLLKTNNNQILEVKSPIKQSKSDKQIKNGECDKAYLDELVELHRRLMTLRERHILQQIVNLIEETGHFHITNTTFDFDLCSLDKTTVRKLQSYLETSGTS
# MITF act – activators of MITF-driven TRPM1 promoter reporter, primary screen, cell-based, SK-MEL-5, luciferase, single point; SK-MEL-5 TRPM1-promoter luciferase, 24 h; % of positive control, neutral wells = 0; activation, % at 12.5 µM; 300,000 tested, 0.75% active; AID 588334, 2011;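 active = mean activation of at least 80% with every replicate also reaching 80%; inconclusive = mean reaches 80% but some replicate falls short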;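 note: 0% = neutral control wells and 100% = parthenolide positive control wells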
# esBAF inh – Bmi1 luciferase reporter increase in mESCs, primary screen, esBAF inhibitor project, mouse ES cells, Bmi1 luciferase knock-in, single point. 24 h; 100% = twice the neutral-well signal. reporter increase, % at 12.5 µM. 350,000 tested, 2% active. AID 602393, 2012; in the data active = activation above about 40%; inconclusive = no clear call, values can overlap the other calls;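 note: 0% = median of the plate's neutral control wells and 100% = double that signal; a rise in the Bmi1 reporter signal indicates esBAF inhibition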
# Ring1 derepress – Ring1 mRNA increase in mouse ESCs, confirmation, esBAF inhibitor project, cell-based, mouse ESC, RT-qPCR, cherry-pick. mouse ESC E14, Ring1 mRNA RT-qPCR fold change. fold change at 33 µM. AID 743176, 2013. 550 tested, under 10 active. shares compounds with esBAF inh;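 active = Ring1 gene expression raised more than 2-fold over untreated cells in both replicates at either tested dose; inconclusive = only one replicate above 2-fold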;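 note: Ring1 transcript normalised to actin housekeeping signal by TaqMan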
# Fgf4 repress – Fgf4 mRNA decrease in mouse ESCs, confirmation, esBAF inhibitor project, cell-based, mouse ESC, RT-qPCR, cherry-pick. mouse ESC E14, Fgf4 mRNA qPCR fold change; active compounds read low. AID 743177, 2013. shares compounds with esBAF inh. 550 tested, 4% active. Fgf4 expression fold change at 33 µM;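 active = Fgf4 expression under 0.8 fold of control in both repeat measurements at one or both tested doses; inconclusive = under 0.8 fold in just a single repeat measurement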;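 note: Fgf4 transcript normalised to actin in duplex TaqMan qPCR; cells exposed to compound for 24 h before lysis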
# Bmi1 derepress – esBAF inhibition via Bmi1 de-repression, confirmation, cell-based, RT-qPCR, mouse ESC, single point, cherry-pick; shares compounds with esBAF inh; mouse ESE14 ES cells, Bmi1 mRNA qPCR fold; active compounds read high; fold change at 33 µM; 550 tested, under 10 active; AID 743180, 2013;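 active = Bmi1 expression fold change above 6 at either tested concentration, seen in replicate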;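 note: higher fold means more Bmi1 de-repression and stronger esBAF inhibition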
# A549 tox SP – A549 cell cytotoxicity, cytotoxicity control, plate reader, single point, cherry-pick; shares compounds with esBAF inh; 550 tested, under 10 active; cell viability change % (negative = cytotoxic), % at 25 µM, hits read low; call rule not given here
# HepG2 tox SP – HepG2 cell cytotoxicity, cytotoxicity control, plate reader, single point, cherry-pick. shares compounds with esBAF inh. active compounds read low. activity change, negative = inhibition, % at 25 µM. 550 tested, 4% active. AID 743189, 2013; in the data active = activity change below about -50%
# HEK293 cytotox SP – HEK293 cell cytotoxicity, cytotoxicity control, plate reader, single point, cherry-pick; 550 tested, 3% active; AID 743190, 2013; activity change, negative = inhibition, % at 25 µM, hits read low; shares compounds with esBAF inh; in the data active = activity change below about -38%, passing the limit was not always enough
# Active calls of the source: *; ? = inconclusive; . = no result given. In the library only some 3.7% were active in any assay of this set; here they are far more common.
SMILES,Wnt bcat act,rRNA inh HTS,MLL AF4-AF9 inh,MITF act,esBAF inh,Ring1 derepress,Fgf4 repress,Bmi1 derepress,A549 tox SP,HepG2 tox SP,HEK293 cytotox SP
O=C(O)c1cccc(Cn2c(Cl)c(/C=N/NC(=O)c3ccc(O)cc3)sc2=O)c1,-1.1,-0.1,-21.4,-5.3,2.0,.,.,.,.,.,.
C/C(=N\NC(=O)c1ccc(Cn2cc(Br)cn2)o1)c1cccc(NC(=O)C(C)(C)C)c1,1.7,.,.,-9.2,3.6,.,.,.,.,.,.
O=C(c1ccc(-c2ccc([N+](=O)[O-])cc2Cl)o1)N1CCOCC1,1.5,11.1,-1.6,-8.1,.,.,.,.,.,.,.
COc1cccc(OCc2cc(C(=O)N3CCN(C(C)=O)CC3)no2)c1,0.4,1.5,0.5,64.1,70.7*,1.11,0.827,1.31,-5.0,-16.9,2.7
CCc1ccc(N(C(C)=O)c2nc(CCl)cs2)cc1,4.6,-2.2,3.1,-4.2,.,.,.,.,.,.,.
CSC1=N/C(=C\c2ccc(Cl)cc2)C(=O)N1N(C)C,3.3,14.3,?,.,.,.,.,.,.,.,.
Cc1ccc(OCC(=O)c2cc(C)n(C)c2C)c([N+](=O)[O-])n1,-1.1,.,7.6,7.8,-14.8,.,.,.,.,.,.
O=C(Cc1ccccc1)N/N=C/c1ccccc1OCc1ccc(Cl)cc1,.,.,.,68.6,100.5*,1.23,?,2.66,-17.1,10.2,-14.3
COc1ccc(C#Cc2ccc([C@@H]3[C@@H](CO)N4CCCCN(Cc5ccccc5F)C[C@@H]34)cc2)cc1,.,-34.7,2.0,.,-4.1,.,.,.,.,.,.
CCCc1nc2c3ccccc3ccn2c1Cc1ccc(C)cc1,5.3,-33.3,1.7,.,100.7*,1.34,0.963,1.93,-4.5,-56.2*,-13.2
C=CCn1cccc(C(=O)Nc2ccc(Cl)cc2)c1=O,14.5,-2.8,-1.9,82.3*,62.8*,1.2,0.936,1.16,6.4,-20.4,-14.8
COc1ccc(NC(=O)c2csc3c2CCCC3)cc1,24.3,4.9,-14.2,57.5,68.9*,0.942,0.974,1.46,-7.9,-50.6*,-21.3
CC(C)(C)C1CCC(OC(=O)C[N+]2(C)CCCC2)CC1 (stereo not given),-3.7,6.7,-4.9,8.6,.,.,.,.,.,.,.
CC(C)CN1C(=O)c2ccc(C(=O)Nc3nccs3)cc2C1=O,.,.,.,33.8,62.8*,0.948,0.98,1.43,-14.1,-34.3,-18.7
COc1cc(C)ccc1OCc1cc(C(=O)N2CCN(C3CCCCC3)CC2)no1,18.9,-0.6,4.8,66.2,61.2*,1.05,1.02,1.73,4.0,-2.8,-6.4
COc1ccc(N=Cc2c(O)c3ccccc3oc2=O)cc1,?,7.4,0.0,-1.1,?,.,.,.,.,.,.
COC(=O)c1ccc(N2CCN(C)CC2)c(NC(=O)c2ccc(Br)o2)c1,0.5,-4.5,1.0,-16.2,.,.,.,.,.,.,.
Fc1ccccc1NC(=S)N1CCC(c2ccccc2)C1 (stereo not given),48.3*,-14.0,2.1,109.0*,82.3*,1.18,0.981,1.49,-14.2,2.7,-18.7
O=C1/C(=C/c2cccc3ccccc23)CCCc2ccccc21,41.7*,.,.,51.9,57.4*,1.15,1.05,1.2,-10.5,1.0,-0.5
CC(C)CN1C(=O)c2ccc(NC(=O)c3cccs3)cc2C1=O,.,.,.,?,63.4*,1.33,0.974,2.11,5.8,-3.9,-14.4
COc1cc(C(=O)NNC(=O)/C=C/c2ccccc2)cc(OC)c1OC,6.3,-6.0,-1.9,5.6,0.8,.,.,.,.,.,.
Cc1ccc(S(=O)(=O)N(C)C[C@H]2Oc3cc(C#CC4CCCC4)ccc3S(=O)(=O)N([C@H](C)CO)C[C@H]2C)cc1,-4.2,6.5,-1.1,.,9.6,.,.,.,.,.,.
Cc1ccc(/C=N/N(C)C2=NS(=O)(=O)c3ccccc32)cc1,0.2,1.7,-1.1,1.6,2.9,.,.,.,.,.,.
Cc1cc(C)nc(NS(=O)(=O)c2ccc(NC(=S)NC(=O)c3ccco3)cc2)n1,-1.2,-7.0,-12.0,-12.0,.,.,.,.,.,.,.
O=C(NCc1ccccn1)Nc1ccc(Br)cc1Cl,24.5,-0.7,-3.2,?,56.2*,1.05,0.92,0.978,4.9,44.2,7.2
SMILES,Wnt bcat act,rRNA inh HTS,MLL AF4-AF9 inh,MITF act,esBAF inh,Ring1 derepress,Fgf4 repress,Bmi1 derepress,A549 tox SP,HepG2 tox SP,HEK293 cytotox SP
O=C(NCc1ccc(F)cc1)c1ccncc1,-0.7,-1.3,-4.8,.,-3.6,.,.,.,.,.,.
C=CCn1c(SCc2c(F)c(F)c(F)c(F)c2F)nc(O)cc1=O,.,.,.,-3.7,.,.,.,.,.,.,.
CC(=O)Nc1ccc2c(c1)Cc1c(F)cccc1-2,26.7,.,-4.6,41.9,83.2*,1.1,?,1.48,6.9,60.2,2.7
CCC(=O)c1ccc(N2CCN(C(=O)c3ccccc3F)CC2)c(F)c1,-2.5,-8.1,0.3,-1.5,.,.,.,.,.,.,.
O=C(COc1ccc(Cl)cc1)Nc1ccc(C(=O)NCc2cccnc2)cc1,.,.,.,.,-1.5,.,.,.,.,.,.
Oc1[nH]c2ccccc2c1/C=N/c1nccs1,-2.2,.,.,55.9,71.3*,1.4,1.02,1.7,0.5,-40.3,-11.3
COc1cccc(OCc2cc(C(=O)N(C)C3CCCCC3)no2)c1,-2.8,-5.7,-0.5,.,79.9*,1.12,0.943,1.57,-10.6,16.5,-21.6
Cn1cccc1C(=O)NC1CCCCCC1,17.2,-3.4,-2.3,95.6*,64.2*,1.06,0.8,1.47,-14.4,-49.3,-19.5
CCC(=O)c1ccc(N2CCCC2)c(F)c1,.,.,.,.,57.2*,1.08,0.914,1.4,-4.4,-20.9,-11.5
Cn1c(-c2ccc3c(c2)OCO3)cc(=O)c2ccccc21,-1.4,-9.2,-2.7,.,-0.2,.,.,.,.,.,.
CCC(=O)c1ccc(N2CCCCCC2)c(F)c1,.,.,.,54.0,73.7*,1.12,1.05,1.33,-17.3,19.7,-14.5
